Laboratory results taken from the OligoGym collection.

Biological target: ZDHHC20
Experiment: pooled miR-30 sensor sort-seq; sequence = guide strand
Conditions: shRNA
Further: reference of the scale not given here.

| Sequence | sensor-assay potency score (higher = more potent) |
| --- | --- |
| TTGTTGTCTTTCTTGGCTGAAT | -1.21 |
| TTCAGCTCCATTCTCCAGCCAC | -0.374 |
| TTGGACAAGTAGAACTCTTTGG | -0.323 |
| TCTTGTTGTCTTTCTTGGCTGA | 0.533 |
| TTGTAACAGAAGCTTGTTCTGG | -0.283 |
| TTGTTGTTCTATTTTTTCCAAC | -1.28 |
| TAAAGTACTCTAAAACTGTTGC | 0.215 |

Biological target: ZDHHC24
Experiment: as above
Conditions: shRNA

| Sequence | sensor-assay potency score (higher = more potent) |
| --- | --- |
| TCTGCCTGTGAGCAACATGAGC | -1.73 |
| TCCCATGGAAGAGCAGCCCAGC | -1.99 |
| AGACACTCTGCCTGTGAGCAAC | -2.01 |
| TGCCAGAGACACTCTGCCTGTG | -0.683 |
| TAGCAGTAAGCCCAGCCCTGGC | -1.6 |
| TGAGCAACATGAGCCAGGGAAG | -1.75 |
| TAGTTGCCGAAGCCCACGCAGC | -1.53 |
| TGTGAGCAACATGAGCCAGGGA | -0.189 |
| CCTGTGAGCAACATGAGCCAGG | -2.43 |
| TTGAGCAGCTGGAAGGCGGCCA | -0.092 |
| TGAAGCAGCAGGCACAGGAAGG | -1.8 |
| TTGCCGAAGCCCACGCAGCGGC | -1.27 |

Biological target: ZDHHC4
Experiment: as above
Conditions: shRNA

| Sequence | sensor-assay potency score (higher = more potent) |
| --- | --- |
| TTGCTTTTGTTATAATGCCAGG | -1.32 |
| TACTGAATAAGAAAGACCGTGT | 0.745 |
| ATCTCTTGAAGGTTGCTCCGAA | -0.154 |
| TAAACGGGAACTACAGCTCAAA | -0.745 |
| TTTGCTTTTGTTATAATGCCAG | -0.404 |
| TTATACAGGAAAATATCTGTGC | 0.584 |
| TACAGGACAAACAACAGGTAGC | -0.502 |
| TAGAAAGATCTCTTGAAGGTTG | 0.193 |
| TTGGAAACATCACTTCATCAAA | -1.15 |
| ATACAGGACAAACAACAGGTAG | -1.34 |
| TAAATCTGACATCACCACCAAG | -0.923 |
| TACCACTCGTTAGTAGTCTGGT | -0.0383 |

Biological target: ZDHHC6
Experiment: as above
Conditions: shRNA

| Sequence | sensor-assay potency score (higher = more potent) |
| --- | --- |
| TCTTCTATTACTTTATAGCGAA | -0.958 |
| TTCTTGTAGATTTTCAAACTTG | -0.053 |
| AACTGTTCTATTGTTAAGCTGT | -0.493 |
| ATTTTGTCTCCATATAACCAGT | -1.42 |
| TTATTCTTGAAACACCTTCTAT | -0.81 |
| TGAAATTCACACTTCCTCCAGT | -0.0351 |
| TATTCTTGAAACACCTTCTATA | -0.715 |
| TTTGTCTCCATATAACCAGTAT | -0.758 |
| TTCTGCAGTGATGTGAACGTGG | 0.312 |
